Records with an inconclusive call do not appear. Where a call stands in place of a potency, no number is given. Calls of active or inactive are those of the source. Calls follow the shape of the dose curve; as a rule, active = well fitted cell-killing curve with a large enough effect in the repeat runs; inconclusive = weak or mixed curves, or effect the other way; inactive = flat fitted curve, though single readings scatter.

Experiment [1] can be described thus: cAMP Responsive Elements (CRE) small molecule antagonists, cell-based qHTS assay: qHTS cell viability counter screen (AID 2060913). Also: nearly all actives have a fitted effect of over 40% in size. Put shortly:
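HEK293T CRE-bla, 2,000 cells/well, 18 h preincubation; cpd in DMSO + NKH477 0.25 uM final, 3 h 37 C/5% CO2; LiveBLAzer 2 h RT, then CellTiter-Glo 30 min RT, luminescence.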
(In qHTS, concentration-response curves come from the screen itself.)

A short description of experiment [2]: cAMP Responsive Elements (CRE) small molecule agonists, cell-based qHTS assay: qHTS cell viability counter screen (AID 2060914). Also: nearly all actives have a fitted effect of over 50% in size. Also: potency is read from the fitted curve at half-maximal effect. Put shortly: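 Cytotoxicity was measured as ATP luminescence (CellTiter-Glo, 30 min at room temperature) in the same wells as the CRE-bla FRET read-out. HEK293T CRE-bla cells had 3 h compound exposure at 37C/5% CO2.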

For the compound `CCN(CC)CCSC(=O)C(c1ccccc1)c1ccccc1`, the Potency result in experiment [1] and in experiment [2] was “inactive” throughout.
Turning to `CCn1cc(C(=O)O)c(=O)c2cc3c(cc21)OCO3`, the Potency result in experiment [1] and in experiment [2] was “inactive” each time.
Consider `Oc1ccc(Sc2ccc(O)cc2)cc1`, for which the Potency result in experiment [1] and in experiment [2] was “inactive” throughout.
Take `CC(C)(C)CC(C)(C)c1ccc(O)c(-n2nc3ccccc3n2)c1`: the Potency entry in experiment [1] is “inactive”. Also, the Potency in experiment [2] was 9.69 µM (active).
As to `COc1cc2c(cc1OC)[C@@H]1CC(=O)[C@@H](CC(C)C)CN1CC2`, the Potency result in experiment [1] and in experiment [2] was “inactive” each time.
In the case of `O=C(O)[C@@H](O)[C@H](O)[C@H](O)[C@@H](O)C(=O)O`, the Potency entry in experiment [1] and in experiment [2] was “inactive” throughout.
Take `COc1cc2c(cc1N)oc1ccccc12`: the Potency entry in experiment [1] and in experiment [2] was “inactive” in each case.
As for `COC(=O)C1=C(C)NC(C)=C(C(=O)OC(C)C)C1c1cccc2nonc12` (configuration not stated), the Potency entry in experiment [1] and in experiment [2] was “inactive” throughout.
With `C=COC(=O)C(C)(CC)CCC(C)C` (configuration not stated), the Potency entry in experiment [1] and in experiment [2] was “inactive” throughout.
With `Cc1c(C)c2c(c(C)c1O)CC[C@@](C)(CCC[C@H](C)CCC[C@H](C)CCCC(C)C)O2`, the Potency entry in experiment [1] and in experiment [2] was “inactive” each time.
Regarding `CCc1cc(C(C)(C)C)c(O)c(C(C)(C)C)c1`, the Potency result in experiment [1] and in experiment [2] was “inactive” each time.
In the case of `C=CC[N+](C)(C)CC=C`, the Potency entry in experiment [1] and in experiment [2] was “inactive” in each case.
`CCN(CC)C(=O)c1ccc(O)c(OC)c1`: the Potency result in experiment [1] and in experiment [2] was “inactive” in each case.
On to `N=c1ccn2c(n1)O[C@H]1[C@H](O)[C@@H](CO)O[C@H]12`, for which the Potency result in experiment [1] and in experiment [2] was “inactive” throughout.
Regarding `CC1(C)C(=O)N(CO)C(=O)N1CO`, the Potency result in experiment [1] and in experiment [2] was “inactive” throughout.
As for `CCCCC(CC)COC(=O)CCCCC(=O)OCC(CC)CCCC` (configuration not stated), the Potency entry in experiment [1] and in experiment [2] was “inactive” each time.
As to `N#Cc1cc(NC(=O)C(=O)O)c(Cl)c(NC(=O)C(=O)O)c1`, the Potency result in experiment [1] and in experiment [2] was “inactive” throughout.
`CC(=O)C1CCCCC1=O` (configuration not stated): the Potency result in experiment [1] and in experiment [2] was “inactive” each time.
On to `CCOC(=O)c1ccc(N)cc1`, for which the Potency result in experiment [1] and in experiment [2] was “inactive” each time.
Regarding `CCN1CCN(C(=O)N[C@@H](C(=O)N[C@@H]2C(=O)N3[C@@H]2SC(C)(C)[C@H]3C(=O)O)c2ccccc2)C(=O)C1=O`, the Potency result in experiment [1] and in experiment [2] was “inactive” each time.
Consider `O=P(O)(O)OP(=O)(O)O`, for which the Potency result in experiment [1] and in experiment [2] was “inactive” each time.

Source of the values: PubChem BioAssay (Tox21).
